# Measured values reported in PubChem BioAssay AID738 (SRMLSC, 2007).
# The whole screen tested about 98,000 compounds, of which about 4,900 (5%) were called active. The sample holds actives, similar compounds and a random draw of the others, so the mix is not that of the screen. No stated cut-off is given here; in the data, active means inhibition above about 30%; inactive means the rest.
# Experiment: yeast control strain growth suppression – counter-screen for post-Golgi transport modulator project, primary screen (AID 738)
# Conditions: efflux-deficient yeast background strain, growth absorbance A615, 16 h; at 10 µM; active compounds read high
row,SMILES,inhibition
1,CCC(C)NC(=O)c1c(N)n(/N=C/c2cccs2)c2nc3ccccc3nc12 (stereo not drawn),-2.86% (inactive)
2,COCCNC(=O)Cn1cc2c(n1)CCCCC2,2.72% (inactive)
3,COc1cc(Cl)c(C)cc1NC(=O)CSc1nnc(-c2cccnc2)n1Cc1ccco1,3.14% (inactive)
4,Cn1c(=O)c2c(ncn2CC(COCc2ccccc2Cl)OCc2ccccc2Cl)n(C)c1=O (stereo not drawn),8.65% (inactive)
5,CNC(=S)N1N=C(c2ccccc2)CC1c1ccc(Br)cc1 (stereo not drawn),80.4% (active)
6,CC1=CC(C)(C)N(C(=O)CSc2nnc(-c3ccccc3)o2)c2ccc(C)cc21,72.6% (active)
7,Cc1cc2ccccc2n1CCNC(=O)COc1ccc2ccccc2c1,44.7% (active)
8,COc1ccc2c3c(c(=O)oc2c1OCC(=O)C(C)(C)C)CCCC3,7.23% (inactive)
9,O=C(NC1CCN(Cc2ccccc2)CC1)c1ccccc1F,6.56% (inactive)
10,COc1ccccc1C1C2=C(COC2=O)Nc2cc3c(cc21)OCO3 (stereo not drawn),6.27% (inactive)
11,COC(=O)Cc1nc2ccccc2[nH]1,0.73% (inactive)
12,Cc1cc(C)nc(SC(C)C(=O)N/N=C/c2cccs2)n1 (stereo not drawn),6.8% (inactive)
13,CCCn1c(SCC(N)=O)nnc1C(C)C,5.31% (inactive)
14,Cc1ccc(NC(=O)N2CCC(c3nc4c(nnn4Cc4c(F)cccc4Cl)c(=O)[nH]3)CC2)cc1,8.76% (inactive)
15,Cc1ccc(C(=O)c2c(NC(=O)c3ccccc3)sc(C)c2C)cc1,4.53% (inactive)
16,CC(=O)NS(=O)(=O)c1ccc(NC(=S)NC(=O)C(C)(C)C)cc1,-5.72% (inactive)
17,N#Cc1nc(-c2ccc(OCc3ccccc3)cc2)oc1NCCCN1CCOCC1,14.1% (inactive)
18,O=C(Cc1cccs1)N1CCCC(c2nc(-c3ccc(S(=O)(=O)N4CCCC4)cc3)no2)C1 (stereo not drawn),2.8% (inactive)
19,CCOC(=O)C1Sc2[nH]c(=O)sc2C(c2ccc(Cl)cc2)C1C(=O)OCC (stereo not drawn),12% (inactive)
20,Cc1ccc(-c2nc(C)sc2CC(=O)O)cc1,6.8% (inactive)
21,CCOC(=O)c1cc2cc(C)ccc2[nH]1,10.2% (inactive)
22,S=C(NCCC1=CCCCC1)Nc1ccccc1,2.15% (inactive)
23,CC(c1ccco1)N(C(=O)COc1ccccc1[N+](=O)[O-])c1ccccn1 (stereo not drawn),14.2% (inactive)
24,CCOC(=O)c1cnc(SC)nc1Sc1ccc(Cl)cc1Cl,3.77% (inactive)
25,Cc1ccccc1-c1nc(CS(=O)(=O)CC(=O)N2CCc3ccccc3C2)c(C)o1,30.9% (active)
26,Cc1ccc(OCC(=O)N/N=C/c2ccncc2)cc1,7.69% (inactive)
27,O=C(COc1ncnc2c(Cl)cc(Cl)cc12)N1CCN(S(=O)(=O)c2ccccc2)CC1,0.78% (inactive)
28,Clc1cccc(-c2nc3nc4ccccc4nc3n2Cc2ccco2)c1,32.4% (active)
